We go through 30 molecules from PubChem BioAssay (NCATS).

Inconclusive results are not listed. Activity calls are given as the source filed them. Calls follow the shape of the dose curve; as a rule, active = well fitted inhibition curve with a large enough effect; inconclusive = small, poorly fitted or top-dose-only effect; inactive = flat fitted curve, though single readings scatter.
Potency is read from the fitted curve at half-maximal effect.

Tested on in one test: not listed separately
The test is described as follows: qHTS profiling for inhibitors of Plasmodium falciparum proliferation (AID 504749). Also: nearly all actives have a fitted effect of over 60% in size.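 As to activity, negative = inhibition: 0% = DMSO vehicle and full inhibition = artemisinin control.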 To be noted: P. falciparum in erythrocytes, SYBR Green DNA, 72 h; at 28.7 µM (top of the series); parasite line B. The gist of the method:
(§1)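 SYBR Green fluorescence (ex 485 nm, em 535 nm) reports parasite DNA after 72 h compound exposure of infected red cells at 0.3% parasitemia, 2.5% hematocrit; signal normalized to 0.29 uM artemisinin and vehicle wells.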
For orientation: qHTS replaces the single test concentration by a dilution series.
As for `C[N+](C)(C)CCOC(N)=O`, the activity, negative = inhibition was 9.29% (inactive).
In the case of `COc1ccc([C@@H]2Sc3ccccc3N(CCN(C)C)C(=O)[C@@H]2OC(C)=O)cc1`, the activity, negative = inhibition is 7.3% (inactive).
As for `CCn1ccnc1CC1COc2ccccc2O1` (stereo not drawn), the activity, negative = inhibition was 1.07% (inactive).
Turning to `Nc1c2c(nc3ccccc13)CCCC2O` (stereo not drawn), the activity, negative = inhibition is 3.67% (inactive).
`CNC1(C)C2CCC(C2)C1(C)C` (stereo not drawn): the activity, negative = inhibition was 5.34% (inactive).
Regarding `CSc1ccc(C(=O)c2[nH]c(=O)[nH]c2C)cc1`, the activity, negative = inhibition was 9.86% (inactive).
Take `NC(=O)c1cn(Cc2c(F)cccc2F)nn1`: the activity, negative = inhibition was 0.958% (inactive).
For `CCN1CCC[C@H]1CNC(=O)c1c(O)c(Cl)cc(Cl)c1OC`, the activity, negative = inhibition is 14.7% (inactive).
On to `CNCCC(Oc1ccccc1OC)c1ccccc1` (stereo not drawn), for which the activity, negative = inhibition was -7.17% (inactive).
In the case of `CN(C)CC/C=C1\c2ccccc2COc2ccccc21`, the activity, negative = inhibition was 6.5% (inactive).
Take `Nc1ncn([C@@H]2O[C@H](CO)[C@@H](O)[C@H]2O)c(=O)n1`: the activity, negative = inhibition was 6.7% (inactive).
Take `NC(=O)c1ncn([C@@H]2O[C@H](CO)[C@@H](O)[C@H]2O)c1O`: the activity, negative = inhibition is 1.87% (inactive).
Take `CC(N=C(NC#N)Nc1ccncc1)C(C)(C)C` (stereo not drawn): the activity, negative = inhibition is -7.16% (inactive).
With `Cc1cc(C)c(/C=C2\C(=O)Nc3ccccc32)[nH]1`, the activity, negative = inhibition is 10.1% (inactive).
With `CN(C)C(=O)Oc1cccc([N+](C)(C)C)c1`, the activity, negative = inhibition is -6.35% (inactive).
On to `O=C(CCNNC(=O)c1ccncc1)NCc1ccccc1`, for which the activity, negative = inhibition is 17% (inactive).
For `O=C(O)CN(CCOCCOCCN(CC(=O)O)CC(=O)O)CC(=O)O`, the activity, negative = inhibition was 13.7% (inactive).
Turning to `C[N+](C)(C)CCOC(=O)CCC(=O)OCC[N+](C)(C)C`, the activity, negative = inhibition was 1.32% (inactive).
Consider `Cc1scc2c1N(C(=O)CN1CCN(C)CC1)c1ccccc1NC2=O`, for which the activity, negative = inhibition was 4.05% (inactive).

The same test, now with this note: P. falciparum in erythrocytes, SYBR Green DNA, 72 h; parasite line A.
Take `C[N+](C)(C)CCCCCCCCCC[N+](C)(C)C`: the Potency is 3.98 µM (active).
On the same count and under the same terms, then `OCCN1CCN(CC/C=C2/c3ccccc3Sc3ccc(C(F)(F)F)cc32)CC1`, with 8.91 µM (active); and `COCC(=O)O[C@]1(CCN(C)CCCc2nc3ccccc3[nH]2)CCc2cc(F)ccc2[C@@H]1C(C)C`, with 3.55 µM (active); and `CC(=O)[C@]1(O)Cc2c(O)c3c(c(O)c2[C@@H](O[C@H]2C[C@H](N)[C@H](O)[C@H](C)O2)C1)C(=O)c1ccccc1C3=O`, with 3.55 µM (active).
Turning to `NC(N)=NC(=O)Cc1c(Cl)cccc1Cl`, the Potency is 5.62 µM (active).
On the same count and under the same terms, then `CCN(CC)CCCN(c1ccccc1)C1Cc2ccccc2C1`, with 4.47 µM (active); and `COC(=O)[C@H]1[C@H]2C[C@@H]3c4[nH]c5cc(OC)ccc5c4CCN3C[C@H]2C[C@@H](OC(=O)c2cc(OC)c(OC)c(OC)c2)[C@@H]1OC`, with 11.2 µM (active).

Still in this test, the particulars now being: P. falciparum in erythrocytes, SYBR Green DNA, 72 h; parasite line B.
On to `C[N+](C)(C)CCCCCCCCCC[N+](C)(C)C`, for which the Potency was 1.58 µM (active).
On to `OCCN1CCN(CC/C=C2/c3ccccc3Sc3ccc(C(F)(F)F)cc32)CC1`, for which the Potency was 11.2 µM (active).
Still for that read-out and setting: in the case of `COCC(=O)O[C@]1(CCN(C)CCCc2nc3ccccc3[nH]2)CCc2cc(F)ccc2[C@@H]1C(C)C` it was 5.01 µM (active).
Still for that read-out and setting: then `CC(=O)[C@]1(O)Cc2c(O)c3c(c(O)c2[C@@H](O[C@H]2C[C@H](N)[C@H](O)[C@H](C)O2)C1)C(=O)c1ccccc1C3=O`, with 11.2 µM (active); and `NC(N)=NC(=O)Cc1c(Cl)cccc1Cl`, with 5.01 µM (active); and `CCN(CC)CCCN(c1ccccc1)C1Cc2ccccc2C1`, with 7.08 µM (active).
Regarding `COC(=O)[C@H]1[C@H]2C[C@@H]3c4[nH]c5cc(OC)ccc5c4CCN3C[C@H]2C[C@@H](OC(=O)c2cc(OC)c(OC)c(OC)c2)[C@@H]1OC`, the Potency is 11.2 µM (active).

A further test relates to 3D7. The description is as above. The settings on record: P. falciparum in erythrocytes, SYBR Green DNA, 72 h; series mostly up to 28.7 µM; activity, negative = inhibition: at the top concentration. In a few lines:
as §1
Turning to `C[N+](C)(C)CCOC(N)=O`, the “activity, negative = inhibition” value was 3.11% (inactive).
Take `C[N+](C)(C)CCCCCCCCCC[N+](C)(C)C`: the Potency is 5.62 µM (active).
On to `COc1ccc([C@@H]2Sc3ccccc3N(CCN(C)C)C(=O)[C@@H]2OC(C)=O)cc1`, for which the “activity, negative = inhibition” value was 18.3% (inactive).
`CN(C)CCCN1c2ccccc2Sc2ccccc21`: the “activity, negative = inhibition” value is 7.58% [at 12.8 µM] (inactive).
As for `CCn1ccnc1CC1COc2ccccc2O1` (stereo not drawn), the “activity, negative = inhibition” value was 0.549% (inactive).
As to `Nc1c2c(nc3ccccc13)CCCC2O` (stereo not drawn), the “activity, negative = inhibition” value was 0.644% (inactive).
On to `CNC1(C)C2CCC(C2)C1(C)C` (stereo not drawn), for which the “activity, negative = inhibition” value is 0.486% (inactive).
Regarding `CSc1ccc(C(=O)c2[nH]c(=O)[nH]c2C)cc1`, the “activity, negative = inhibition” value was -4.25% (inactive).
On the same count and under the same terms, in the case of `NC(=O)c1cn(Cc2c(F)cccc2F)nn1` it was 0.979% (inactive); in that of `CCN1CCC[C@H]1CNC(=O)c1c(O)c(Cl)cc(Cl)c1OC`, -1.4% (inactive); in that of `CNCCC(Oc1ccccc1OC)c1ccccc1` (stereo not drawn), 4.56% (inactive).
In the case of `CN(C)CC/C=C1\c2ccccc2COc2ccccc21`, the “activity, negative = inhibition” value is 1.44% (inactive).
With `Nc1ncn([C@@H]2O[C@H](CO)[C@@H](O)[C@H]2O)c(=O)n1`, the “activity, negative = inhibition” value is -3.97% (inactive).
As to `OCCN1CCN(CC/C=C2/c3ccccc3Sc3ccc(C(F)(F)F)cc32)CC1`, the Potency was 12.6 µM (active).
`NC(=O)c1ncn([C@@H]2O[C@H](CO)[C@@H](O)[C@H]2O)c1O`: the “activity, negative = inhibition” value is 16.1% (inactive).
The same measure, in the same setting: then `CC(N=C(NC#N)Nc1ccncc1)C(C)(C)C` (stereo not drawn), with -4.88% (inactive); and `Cc1cc(C)c(/C=C2\C(=O)Nc3ccccc32)[nH]1`, with 2.43% (inactive).
With `CN(C)C(=O)Oc1cccc([N+](C)(C)C)c1`, the “activity, negative = inhibition” value was -0.637% (inactive).
Turning to `COCC(=O)O[C@]1(CCN(C)CCCc2nc3ccccc3[nH]2)CCc2cc(F)ccc2[C@@H]1C(C)C`, the Potency was 7.94 µM (active).
For `CC(=O)Oc1cc(C(C)C)c(OCCN(C)C)cc1C`, the “activity, negative = inhibition” value is 6.47% [at 12.8 µM] (inactive).
On to `CC(=O)[C@]1(O)Cc2c(O)c3c(c(O)c2[C@@H](O[C@H]2C[C@H](N)[C@H](O)[C@H](C)O2)C1)C(=O)c1ccccc1C3=O`, for which the Potency is 2.82 µM (active).
Turning to `CC(C)COCC(CN(Cc1ccccc1)c1ccccc1)N1CCCC1` (stereo not drawn), the “activity, negative = inhibition” value was 3.97% (inactive).
On to `CCN(CC)CCNC(=O)c1cc(S(C)(=O)=O)ccc1OC`, for which the “activity, negative = inhibition” value is 2.3% [at 12.8 µM] (inactive).
For the molecule `NC(N)=NC(=O)Cc1c(Cl)cccc1Cl`, the “activity, negative = inhibition” value is -28.5% (inactive).
For `CCN(CC)CCCN(c1ccccc1)C1Cc2ccccc2C1`, the Potency is 10 µM (active).
Take `O=C(CCNNC(=O)c1ccncc1)NCc1ccccc1`: the “activity, negative = inhibition” value was 1.89% (inactive).
The same measure, in the same setting: then `O=C(O)CN(CCOCCOCCN(CC(=O)O)CC(=O)O)CC(=O)O`, with -1.15% (inactive); and `C[N+](C)(C)CCOC(=O)CCC(=O)OCC[N+](C)(C)C`, with 7.56% (inactive).
`COC(=O)[C@H]1[C@H]2C[C@@H]3c4[nH]c5cc(OC)ccc5c4CCN3C[C@H]2C[C@@H](OC(=O)c2cc(OC)c(OC)c(OC)c2)[C@@H]1OC`: the Potency was 8.91 µM (active).
In the case of `Cc1scc2c1N(C(=O)CN1CCN(C)CC1)c1ccccc1NC2=O`, the “activity, negative = inhibition” value was 7.39% (inactive).
